Out of some 290,000 compounds screened, about 2,100 (0.72%) were called active. Inconclusive results (about 4%) are left out. Calls follow the shape of the dose curve; as a rule, active = well fitted inhibition curve with a large enough effect; inconclusive = small, poorly fitted or top-dose-only effect, or effect the other way; inactive = flat fitted curve, though single readings scatter. This excerpt belongs to a sample that is enriched for actives.

Outcome data for one compound are collected here from the GenesisPotency data set.

For the test, the target named is Fructose-bisphosphate aldolase, Giardia intestinalis (strain ATCC 50803 / WB clone C6) (UniProt A8B2U2). Put plainly: qHTS Assay for Inhibitors of Fructose-1,6-bisphosphate Aldolase from Giardia Lamblia.
Fructose-bisphosphate aldolase, Giardia intestinalis (strain ATCC 50803 / WB clone C6), sequence (A8B2U2 whole entry, looked up, natural form): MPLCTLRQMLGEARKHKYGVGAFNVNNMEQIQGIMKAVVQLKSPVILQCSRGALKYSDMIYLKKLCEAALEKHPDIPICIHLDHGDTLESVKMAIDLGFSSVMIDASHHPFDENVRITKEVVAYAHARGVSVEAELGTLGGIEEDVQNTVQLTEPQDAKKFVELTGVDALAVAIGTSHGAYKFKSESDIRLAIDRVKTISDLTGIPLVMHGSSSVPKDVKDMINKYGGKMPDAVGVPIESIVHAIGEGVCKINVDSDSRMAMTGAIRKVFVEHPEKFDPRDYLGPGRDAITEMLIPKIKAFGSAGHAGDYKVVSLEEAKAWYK
As to `N.N.[Cl][Pt][Cl]`, the result was active.
